Results on 17 molecules are retold here after PubChem BioAssay (NCI).

The panel holds about 83,000 compounds, 20% with a hit somewhere; the sample as a whole holds those more often.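 Interpretation: 100, growth as untreated; towards 0, rising growth inhibition; 0, no net growth; 0 to -100, cell death. Compounds scoring below 10 were considered active.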 Values without a mark were called inactive. Active and inactive are the calls of the source.

What all share (assay): NCI-60 one-dose screen, 48 h (100 = growth as untreated, 0 = no growth, -100 = all killed)
Assay [1] relates to NCI-H23 lung. As to conditions: 10 µM unless noted.
Assay [2] relates to NCI-H226 lung. As to conditions: 10 µM unless noted.
Assay [3] has as its system NCI-H322M lung. As to conditions: 10 µM unless noted.
Assay [4] relates to NCI-H460 lung. The settings on record: 10 µM unless noted.
For assay [5], the system named is HOP-92 NSCLC. As to conditions: 10 µM.
In assay [6] the test system is NCI-H522 lung. The settings on record: 10 µM.
Assay [7] has as its system 786-0 renal. As to conditions: 10 µM unless noted.
Assay [8] relates to COLO 205 colon. As to conditions: 10 µM unless noted.
For assay [9], the system named is A549/ATCC NSCLC. The settings on record: 10 µM unless noted.
Assay [10] deals with HOP-62 NSCLC. As to conditions: 10 µM unless noted.

`O=C(/C=C\c1ccccc1Cl)c1ccccc1`: the growth in assay [1] is 91.9%; in [2], 86.2%; in [3] it was 104%; in [4], 95.4%; in [5], 112%; in [6] it was 100%. For the same molecule, the growth in [7] was 93.9%; in assay [8] it was 120%.

`CCOc1ccccc1/C=N\N=C(N/N=C/c1ccccc1OCC)N/N=C/c1ccccc1OCC`: the growth was 18.8% in [1]; 20.3% in assay [2]; 11.3% in assay [3]; -21.1% (active) in [5]; 1.5% (active) in assay [6]; 9.6% (active) in [9]. In addition, the growth is 22.9% in assay [7] and -38.9% (active) in assay [8].

On to `CCCCn1c(Cc2ccc(OC)cc2)nc2cc(OC)c(OC)cc2c1=O`, for which the growth was 62.1% in [1]; 68.1% in assay [2]; 101% in assay [3]; 99.2% in [4]; 61.9% in [5]; 87% in [6]. Moreover, the growth in [9] was 19.7%; in assay [8], 107%.

Turning to `COc1ccc(C(O)(c2ccccc2)C(C(=O)O)c2ccccc2)cc1` (centres undefined), the growth in [1] is 102%; in assay [2] it was 106%; in [3] it was 105%; in assay [4], 116%; in assay [5], 63%; in [6], 98.5%. Besides, the growth in assay [7] is 103%; in assay [8] it was 111%.

Take `COc1cccc(Cn2cc3c(c2)-c2oncc2CC3)c1`: the growth was 16.3% in assay [1]; 13.8% in assay [2]; 19.2% in assay [3]; 97.1% in assay [5]; 29.5% in assay [6]; 28.3% in assay [9]. Moreover, the growth in [7] was 30.2%; in assay [8], 9.83% (active).

Regarding `CCCCCCCCCC[N+](C)(C)N`, the growth in assay [2] is 92.3%; in assay [3], 97.7%; in assay [10] it was 95.8%; in [4], 111%; in [9] it was 97.6%; in assay [7], 81.9%. In addition, the growth in assay [8] was 100%.

Turning to `CCCCCC(=C/c1ccccc1)/C=N/N=C(N)N`, the growth in [2] is 66%; in assay [3] it was 20.3%; in assay [10] it was -4.74% (active); in [6], -65.3% (active); in assay [7] it was -65.4% (active); in assay [8], -93.9% (active).

For `CCOC(=O)c1c(C)oc2ncnc(Nc3ccc(C(=O)NCCc4ccccc4)cc3)c12`, the growth was 63.2% in [2]; 92.9% in [3]; 83% in [4]; 61.6% in [5]; 66.9% in [6]; 56.6% in [9]. The growth in assay [7] was 74.9%.

With `COC(=O)c1ccc2[nH]c(O)c(C(=Nc3ccc(N(C)C(=O)CN4CCN(C)CC4)cc3)c3ccc(C)cc3)c2c1`, the growth in assay [2] is 5.6% (active); in assay [3], 19.8%; in assay [4], -43.1% (active); in assay [5] it was 38.7%; in assay [6] it was -33.6% (active); in assay [9], -30.2% (active). Besides, the growth in [7] is -85.1% (active); in assay [8], -61.2% (active).

With `CC(C)OCC1CO1` (centres undefined), the growth in assay [2] is 101%; in [3], 100%; in [10] it was 102%; in assay [4], 97.7%; in assay [9] it was 106%; in assay [7] it was 113%. Moreover, the growth in [8] is 104%.

`COc1cccc2c1n([O-])c1cccc(OC)c1[n+]2=O`: the growth in [2] was 97.8%; in [3], 107%; in assay [4], 47.8%; in assay [5], 94.3%; in assay [6], 53.5%; in assay [9] it was 70.6%. For the same molecule, the growth in assay [7] was 84.2%; in assay [8], 97.6%.

As to `CC1(C)Oc2cc3oc(=O)ccc3cc2C[C@@H]1OCCOS(=O)(=O)c1ccc(C#N)cc1`, the growth in assay [2] is 87.8%; in assay [3] it was 105%; in assay [4], 93%; in assay [5], 91.4%; in [6] it was 77.8%; in [9] it was 92.5%. Moreover, the growth in [7] was 100%.

With `Cc1ccc(C(=O)C(Br)C(Br)c2ccccc2)cc1` (centres undefined), the growth in assay [2] is 92.8%; in assay [3], 95%; in [10] it was 115%; in [4], 101%; in assay [7] it was 99.4%.

For the molecule `CC(=O)Nc1ccc(S(=O)(=O)Cl)cc1`, the growth was 95.5% in [2]; 111% in [3]; 102% in assay [10]; 104% in assay [9]; 104% in assay [7]; 108% in assay [8].

Consider `CC(C)OC(=O)Nn1cnc2ccccc21`, for which the growth in [2] is 106%; in assay [3], 122%; in assay [4] it was 114%; in assay [5], 95.6%; in assay [6], 103%; in assay [9] it was 117%. The figures for the growth in assay [7] and in [8] were 96.7% and 130%, respectively.

Take `O=C(CCCC(=O)Nc1ccc(Cn2nnc3cc(Cl)c(Cl)cc32)cc1)Nc1ccc(CN2N=NC3C=C(Cl)C(Cl)=CC32)cc1` (centres undefined): the growth in [2] is 72.7%; in assay [3], 74%; in assay [4], 84.1%; in assay [5] it was 64.7%; in assay [6] it was 62.4%; in [9], 74.5%. In addition, in [7], the growth is 85.3%.

Regarding `O=C1/C(=C/c2ccc(Cl)cc2)CCC/C1=C\c1ccc(Cl)cc1`, the growth in assay [2] was 104%; in [3], 99.6%; in assay [4], 97.7%; in assay [5], 74.4%; in [6], 83%; in assay [9] it was 65.7%. For the same molecule, the growth in [7] is 91.3%; in [8], 73.3%.
